This note sets out measurements from PubChem BioAssay (EPA / NIEHS).

Read-out in assay [1]: Intercellular Adhesion Molecule 1 (ICAM1), ICAM1 (gene 3383)
Briefly: BSK_3C_ICAM1: BioMAP Diversity Plus: 3C Assay for Intercellular Adhesion Molecule 1 (ICAM1) Biomarker Activity (AID 2283003). As to conditions: primary human endothelial cells (HUVEC); actives raise or lower the signal. In outline:
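Chemicals are dosed onto primary human umbilical vein endothelium (3C system). After 24 h, ICAM-1 is measured by ELISA, and responses are fitted bidirectionally relative to DMSO.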

In assay [2] the target is Retinoic acid receptor alpha (Homo sapiens) (UniProt P10276). Briefly: ATG_RARa_TRANS: Attagene TRANS-FACTORIAL HepG2 Assay for human Retinoic Acid Receptor alpha (RARa) (AID 2283005; active = hit-call score of the fitted dose curve at least 0.9, where 1 is the maximum). A digest of the protocol:
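Reporter transcripts, measured by RT-PCR with fluorescent labeling and capillary electrophoresis after 24 h dosing, reflect activity of an exogenous human RARa–GAL4 fusion in transiently transfected HepG2. Fitted for increase relative to DMSO.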

Assay [3] in a line: BSK_3C_Proliferation: Cell Proliferation Assessment in the BioMAP Diversity Plus: 3C Assay (AID 2283006).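 As to AC50: potency may reflect either rise or fall in cell number versus DMSO.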 As to conditions: primary human endothelial cells (HUVEC). A digest of the protocol:
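Cells (human umbilical vein endothelial, sub-confluent) receive test chemical; after 48 h they are fixed in 10% trichloroacetic acid, stained with 0.1% SRB and read at 560 nm. Activity is referenced to DMSO, fitting increases and decreases.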

The target in assay [4] is Nuclear receptor subfamily 1 group I member 2 (Homo sapiens) (UniProt O75469). The assay can be described thus: ATG_PXR_TRANS: Attagene TRANS-FACTORIAL HepG2 Assay for human Pregnane X Receptor (PXR) (AID 2283008; active = hit-call score of the fitted dose curve at least 0.9, where 1 is the maximum). A digest of the protocol: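 Transient HepG2 transfectants carrying multiplexed reporter transcription units; PXR activity read through a Gal4 chimera. 24 h exposure. RT-PCR/CE fluorescence; upward curve fit referenced to DMSO.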

Read-out in assay [5]: E-selectin (Homo sapiens) (UniProt P16581)
The assay can be described thus: BSK_3C_Eselectin: BioMAP Diversity Plus: 3C Assay for Eselectin Biomarker Activity (AID 2283015).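 As to outcome: cell surface E-selectin protein quantified by ELISA 24 h after dosing.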 As to conditions: primary human endothelial cells (HUVEC); actives raise or lower the signal. In outline: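 Human vascular endothelium from umbilical vein is exposed to test chemicals for 24 h. E-selectin levels are read by ELISA and compared with DMSO controls.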

Read-out in assay [6]: Interleukin-1 alpha (IL1a), IL1A (gene 3552)
Briefly: BSK_BE3C_IL1a: BioMAP Diversity Plus: BE3C Assay for Interleukin-1 alpha (IL1a) Biomarker Activity (AID 2283016). As to conditions: primary human bronchial epithelial cells; actives raise or lower the signal. In outline: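 Signal from IL-1a ELISA, taken 24 h after chemical dosing of human bronchial epithelial cells, is compared with DMSO as baseline using bidirectional curve fitting.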

Read-out in assay [7]: Monocyte Chemoattractant Protein-1 (MCP1), CCL2 (gene 6347)
Briefly: BSK_3C_MCP1: BioMAP Diversity Plus: 3C Assay for Monocyte Chemoattractant Protein-1 (MCP1) Biomarker Activity (AID 2283017). As to conditions: primary human endothelial cells (HUVEC); actives raise or lower the signal. In outline:
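Endothelial cells from human umbilical vein are dosed with chemical, cultured 24 h, then assayed for MCP-1 by ELISA; both increases and decreases are modelled against DMSO controls.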

Read-out in assay [8]: Monocyte Chemoattractant Protein-1 (MCP1), CCL2 (gene 6347)
The assay can be described thus: BSK_4H_MCP1: BioMAP Diversity Plus: 4H Assay for Monocyte Chemoattractant Protein-1 (MCP1) Biomarker Activity (AID 2283018). As to conditions: primary human endothelial cells (HUVEC); actives raise or lower the signal. In outline:
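Endothelial cells from umbilical vein were treated with test chemical, then after 24 h MCP-1 levels were quantified by ELISA; endpoint values came from bidirectional fitting with DMSO as baseline of activity.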

Read-out in assay [9]: Human Leukocyte Antigen - DR isotype (HLADR), HLA-DRA (gene 3122)
Briefly: BSK_3C_HLADR: BioMAP Diversity Plus: 3C Assay for Human Leukocyte Antigen - DR isotype (HLADR) Biomarker Activity (AID 2283019).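 As to outcome: ELISA of cell-surface HLA-DR on HUVEC 24 h after dosing.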 As to conditions: primary human endothelial cells (HUVEC); actives raise or lower the signal. In outline:
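Endothelial cells from human umbilical vein are treated with test chemical; after 24 h, HLA-DR levels are measured by ELISA. Data are fitted in both directions using DMSO as the baseline.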

For assay [10], the target named is Peroxisome proliferator-activated receptor gamma (Homo sapiens) (UniProt P37231). Briefly: ATG_PPARg_TRANS: Attagene TRANS-FACTORIAL HepG2 Assay for human Peroxisome Proliferator-activated Receptor-gamma (PPARg) (AID 2283007; active = hit-call score of the fitted dose curve at least 0.9, where 1 is the maximum). A digest of the protocol: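 Read-out: reporter mRNA induction, detected by fluorescence after RT-PCR and capillary electrophoresis. Transiently transfected human HepG2 liver cells carrying a chimeric NR-Gal4 construct were dosed for 24 h; activity was fitted upward relative to DMSO.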

For assay [11], the target named is human Retinoic Acid Receptor beta (RARb), RARB (gene 5915) (UniProt P10826). The assay can be described thus: ATG_RARb_TRANS: Attagene TRANS-FACTORIAL HepG2 Assay for human Retinoic Acid Receptor beta (AID 2283004; active = hit-call score of the fitted dose curve at least 0.9, where 1 is the maximum). A digest of the protocol:
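HepG2, transient MRTU transfection, NR–Gal4 chimera, 24 h treatment; RT-PCR plus CE fluorescence detection of reporter mRNA; gain of signal vs DMSO.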

Assay [12] has as its target Retinoic acid receptor RXR-alpha (Homo sapiens) (UniProt P19793). The assay can be described thus: ATG_RXRa_TRANS: Attagene TRANS-FACTORIAL HepG2 Assay for human Retinoid X Receptor alpha (RXRa) (AID 2283012; active = hit-call score of the fitted dose curve at least 0.9, where 1 is the maximum). In outline: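 Measures exogenous chimeric NR-GAL4 activity in transfected HepG2 liver cells after 24 h of dosing. Induced reporter mRNA was detected by RT-PCR with capillary electrophoresis, and gain of signal was analysed against DMSO.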

The target of assay [13] is human Thyroid Receptor alpha (THRa1), THRA (gene 7067) (UniProt P10827). The assay can be described thus: ATG_THRa1_TRANS: Attagene TRANS-FACTORIAL HepG2 Assay for human Thyroid Receptor alpha (THRa1) (AID 2283014; active = hit-call score of the fitted dose curve at least 0.9, where 1 is the maximum). In outline: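 First, HepG2 cells receive multiple GAL4-UAS reporter units and the chimeric receptor. They are then dosed for 24 h, after which RNA is reverse-transcribed, amplified, labelled, HpaI-cut and sized by capillary electrophoresis; gain relative to DMSO is scored.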

Read-out in assay [14]: Interleukin-8 (IL8), CXCL8 (gene 3576)
Briefly: BSK_3C_IL8: BioMAP Diversity Plus: 3C Assay for Interleukin-8 (IL8) Biomarker Activity (AID 2283020). As to conditions: primary human endothelial cells (HUVEC); actives raise or lower the signal. A digest of the protocol:
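Endothelial primary cells of human umbilical vein origin are dosed with chemical; after 24 h the IL-8 biomarker is measured by ELISA, and concentration–response is fitted in both directions versus DMSO.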

In assay [15] the target is human Vitamin D Receptor (VDR), VDR (gene 7421) (UniProt P11473). Briefly: ATG_VDR_TRANS: Attagene TRANS-FACTORIAL HepG2 Assay for human Vitamin D Receptor (VDR) (AID 2283022; active = hit-call score of the fitted dose curve at least 0.9, where 1 is the maximum). In outline: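 Fluorescence of labelled reporter cDNA fragments, resolved by capillary electrophoresis, gives mRNA induction after 24 h treatment of HepG2 cells carrying transfected Gal4-fusion reporter units. Activity is fitted in the positive direction with DMSO as baseline.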

Read-out in assay [16]: Monokine induced gamma interferon (MIG), CXCL9 (gene 4283)
Briefly: BSK_3C_MIG: BioMAP Diversity Plus: 3C Assay for Monokine induced gamma interferon (MIG) Biomarker Activity (AID 2283021).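 As to AC50: MIG protein level measured by immunoassay in the treated endothelial cultures.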 As to conditions: primary human endothelial cells (HUVEC); actives raise or lower the signal. In outline:
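Endothelial primary cells (human umbilical vein) are dosed with test chemical in the 3C system. MIG levels are measured by ELISA at 24 h and fitted in both directions relative to DMSO.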

Assay [17] deals with human RAR-related Orphan Receptor beta (RORb), RORB (gene 6096) (UniProt Q92753). Briefly: ATG_RORb_TRANS: Attagene TRANS-FACTORIAL HepG2 Assay for human RAR-related Orphan Receptor beta (RORb) (AID 2283010; active = hit-call score of the fitted dose curve at least 0.9, where 1 is the maximum). A digest of the protocol:
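Transfect HepG2 with multiple GAL4-UAS reporter transcription units; dose chemicals for 24 h; isolate RNA, reverse-transcribe and PCR-amplify reporter sequences; label, digest and resolve fragments by capillary electrophoresis; fit increases relative to DMSO.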

Assay [18] addresses human Peroxisome Proliferator-activated Receptor alpha (PPARa), PPARA (gene 5465) (UniProt Q07869). Briefly: ATG_PPARa_TRANS: Attagene TRANS-FACTORIAL HepG2 Assay for human Peroxisome Proliferator-activated Receptor alpha (PPARa) (AID 2283001; active = hit-call score of the fitted dose curve at least 0.9, where 1 is the maximum). A digest of the protocol:
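Reporter transcripts quantified by RT-PCR plus capillary electrophoresis after 24 h treatment, fitted upward relative to DMSO. Cells: human HepG2 transiently carrying multiple GAL4-UAS reporter units driven by NR-Gal4 chimeras.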

Assay [19] has as its target human Retinoid X Receptor beta (RXRb), RXRB (gene 6257) (UniProt P28702). Briefly: ATG_RXRb_TRANS: Attagene TRANS-FACTORIAL HepG2 Assay for human Retinoid X Receptor beta (RXRb) (AID 2283013; active = hit-call score of the fitted dose curve at least 0.9, where 1 is the maximum). In outline: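 Chimeric receptor-Gal4 activity was assessed in transiently transfected human HepG2 cells after 24 h exposure. Transcripts from GAL4-UAS reporters were quantified by fluorescent RT-PCR and capillary electrophoresis, with DMSO as negative control and baseline.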

Results filed as inconclusive are left out. The source made the active and inactive calls. The calls were made as follows, unless noted: active = hit-call score of the fitted dose curve at least 0.9, where 1 is the maximum; inactive = score below 0.9.

human Vitamin D Receptor (VDR), VDR (gene 7421), sequence (P11473 whole entry, looked up, the tested form may be a part): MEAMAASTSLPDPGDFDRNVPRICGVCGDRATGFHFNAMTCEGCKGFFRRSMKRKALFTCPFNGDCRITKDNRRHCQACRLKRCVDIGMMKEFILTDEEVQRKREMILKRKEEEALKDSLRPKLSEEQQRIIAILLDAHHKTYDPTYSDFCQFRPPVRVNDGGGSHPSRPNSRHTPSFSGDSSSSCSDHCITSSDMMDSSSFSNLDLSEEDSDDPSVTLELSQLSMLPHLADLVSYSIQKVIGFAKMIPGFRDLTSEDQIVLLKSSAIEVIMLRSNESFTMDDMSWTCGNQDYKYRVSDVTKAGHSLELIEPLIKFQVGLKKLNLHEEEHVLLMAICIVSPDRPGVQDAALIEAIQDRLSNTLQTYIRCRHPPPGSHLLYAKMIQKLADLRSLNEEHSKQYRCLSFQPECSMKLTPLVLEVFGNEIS
Nuclear receptor subfamily 1 group I member 2 (Homo sapiens), sequence (O75469 whole entry, looked up, the tested form may be a part): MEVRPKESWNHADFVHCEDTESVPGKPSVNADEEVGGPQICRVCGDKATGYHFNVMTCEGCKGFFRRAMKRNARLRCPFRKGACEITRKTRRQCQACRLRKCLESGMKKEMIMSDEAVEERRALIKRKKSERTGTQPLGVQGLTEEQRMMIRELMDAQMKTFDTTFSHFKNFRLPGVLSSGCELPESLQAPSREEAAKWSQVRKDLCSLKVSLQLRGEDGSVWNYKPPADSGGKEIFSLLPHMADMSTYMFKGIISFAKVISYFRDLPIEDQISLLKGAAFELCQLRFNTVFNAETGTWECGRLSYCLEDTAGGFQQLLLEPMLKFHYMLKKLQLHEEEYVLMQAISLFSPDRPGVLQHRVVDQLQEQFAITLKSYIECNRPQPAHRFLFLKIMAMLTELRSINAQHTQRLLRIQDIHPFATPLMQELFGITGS
Peroxisome proliferator-activated receptor gamma (Homo sapiens), sequence (P37231 whole entry, looked up, the tested form may be a part): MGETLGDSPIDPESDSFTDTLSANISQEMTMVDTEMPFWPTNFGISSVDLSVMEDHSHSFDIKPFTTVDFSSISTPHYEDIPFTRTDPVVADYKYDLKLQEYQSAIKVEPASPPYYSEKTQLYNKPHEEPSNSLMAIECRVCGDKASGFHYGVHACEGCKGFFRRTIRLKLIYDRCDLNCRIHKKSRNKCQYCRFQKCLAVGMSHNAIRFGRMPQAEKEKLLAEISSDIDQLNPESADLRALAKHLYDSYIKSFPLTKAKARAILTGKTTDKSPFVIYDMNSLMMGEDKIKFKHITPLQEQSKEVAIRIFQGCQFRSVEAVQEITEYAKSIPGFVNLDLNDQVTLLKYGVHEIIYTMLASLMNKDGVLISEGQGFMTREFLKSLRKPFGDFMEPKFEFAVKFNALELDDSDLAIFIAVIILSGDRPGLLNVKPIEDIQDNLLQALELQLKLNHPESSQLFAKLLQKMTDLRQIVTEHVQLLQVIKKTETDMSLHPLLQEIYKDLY
Retinoic acid receptor RXR-alpha (Homo sapiens), sequence (P19793 whole entry, looked up, the tested form may be a part): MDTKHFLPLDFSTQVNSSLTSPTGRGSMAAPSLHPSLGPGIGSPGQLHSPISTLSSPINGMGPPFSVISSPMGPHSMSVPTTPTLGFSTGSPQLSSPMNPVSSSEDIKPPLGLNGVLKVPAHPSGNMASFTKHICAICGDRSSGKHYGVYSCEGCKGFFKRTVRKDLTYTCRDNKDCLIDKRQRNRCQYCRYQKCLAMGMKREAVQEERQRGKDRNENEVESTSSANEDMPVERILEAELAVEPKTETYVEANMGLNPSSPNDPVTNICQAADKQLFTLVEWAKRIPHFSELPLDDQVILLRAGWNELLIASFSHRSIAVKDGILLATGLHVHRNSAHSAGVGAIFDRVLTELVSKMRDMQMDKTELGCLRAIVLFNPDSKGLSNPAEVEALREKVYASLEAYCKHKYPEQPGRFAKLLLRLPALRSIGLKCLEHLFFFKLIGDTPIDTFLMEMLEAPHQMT
human Retinoid X Receptor beta (RXRb), RXRB (gene 6257), sequence (P28702 whole entry, looked up, the tested form may be a part): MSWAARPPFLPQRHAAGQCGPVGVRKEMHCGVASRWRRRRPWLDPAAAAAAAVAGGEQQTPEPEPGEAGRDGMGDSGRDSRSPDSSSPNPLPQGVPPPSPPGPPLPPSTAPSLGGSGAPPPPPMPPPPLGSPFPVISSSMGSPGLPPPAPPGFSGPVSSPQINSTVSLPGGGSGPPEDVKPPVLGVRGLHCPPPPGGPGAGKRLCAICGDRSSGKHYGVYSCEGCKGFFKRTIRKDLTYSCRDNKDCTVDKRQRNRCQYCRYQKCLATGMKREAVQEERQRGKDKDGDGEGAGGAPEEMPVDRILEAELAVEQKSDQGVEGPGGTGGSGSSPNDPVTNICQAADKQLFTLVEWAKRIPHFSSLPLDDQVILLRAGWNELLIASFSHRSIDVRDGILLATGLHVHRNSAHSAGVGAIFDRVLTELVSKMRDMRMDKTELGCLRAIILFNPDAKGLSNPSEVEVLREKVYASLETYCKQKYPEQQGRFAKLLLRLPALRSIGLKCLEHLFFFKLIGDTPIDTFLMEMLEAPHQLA
human Thyroid Receptor alpha (THRa1), THRA (gene 7067), sequence (P10827 whole entry, looked up, the tested form may be a part): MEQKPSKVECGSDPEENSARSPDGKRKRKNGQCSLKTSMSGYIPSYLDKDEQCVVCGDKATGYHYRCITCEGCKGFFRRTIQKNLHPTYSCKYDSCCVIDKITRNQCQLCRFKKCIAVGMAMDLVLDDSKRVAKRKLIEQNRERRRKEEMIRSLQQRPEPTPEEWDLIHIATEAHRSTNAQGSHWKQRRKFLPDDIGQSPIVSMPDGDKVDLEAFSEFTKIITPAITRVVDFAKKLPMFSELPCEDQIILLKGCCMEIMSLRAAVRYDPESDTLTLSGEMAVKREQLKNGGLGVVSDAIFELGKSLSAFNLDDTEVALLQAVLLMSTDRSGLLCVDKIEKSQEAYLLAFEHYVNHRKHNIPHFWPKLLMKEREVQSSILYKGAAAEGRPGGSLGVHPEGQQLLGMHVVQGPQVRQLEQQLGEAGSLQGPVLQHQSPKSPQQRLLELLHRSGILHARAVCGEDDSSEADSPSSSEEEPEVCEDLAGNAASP
Retinoic acid receptor alpha (Homo sapiens), sequence (P10276 whole entry, looked up, the tested form may be a part): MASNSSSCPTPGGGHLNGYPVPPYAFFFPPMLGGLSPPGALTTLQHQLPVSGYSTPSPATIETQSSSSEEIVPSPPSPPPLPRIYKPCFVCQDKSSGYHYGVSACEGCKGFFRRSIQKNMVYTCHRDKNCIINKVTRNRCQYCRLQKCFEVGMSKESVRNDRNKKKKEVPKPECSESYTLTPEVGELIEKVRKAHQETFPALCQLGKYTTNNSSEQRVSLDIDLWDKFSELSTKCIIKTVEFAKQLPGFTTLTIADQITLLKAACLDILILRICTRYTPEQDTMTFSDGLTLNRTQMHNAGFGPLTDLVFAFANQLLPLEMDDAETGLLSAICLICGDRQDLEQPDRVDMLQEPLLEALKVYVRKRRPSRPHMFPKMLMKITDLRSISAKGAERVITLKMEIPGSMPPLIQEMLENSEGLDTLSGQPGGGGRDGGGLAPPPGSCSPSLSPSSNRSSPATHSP
human RAR-related Orphan Receptor beta (RORb), RORB (gene 6096), sequence (Q92753 whole entry, looked up, the tested form may be a part): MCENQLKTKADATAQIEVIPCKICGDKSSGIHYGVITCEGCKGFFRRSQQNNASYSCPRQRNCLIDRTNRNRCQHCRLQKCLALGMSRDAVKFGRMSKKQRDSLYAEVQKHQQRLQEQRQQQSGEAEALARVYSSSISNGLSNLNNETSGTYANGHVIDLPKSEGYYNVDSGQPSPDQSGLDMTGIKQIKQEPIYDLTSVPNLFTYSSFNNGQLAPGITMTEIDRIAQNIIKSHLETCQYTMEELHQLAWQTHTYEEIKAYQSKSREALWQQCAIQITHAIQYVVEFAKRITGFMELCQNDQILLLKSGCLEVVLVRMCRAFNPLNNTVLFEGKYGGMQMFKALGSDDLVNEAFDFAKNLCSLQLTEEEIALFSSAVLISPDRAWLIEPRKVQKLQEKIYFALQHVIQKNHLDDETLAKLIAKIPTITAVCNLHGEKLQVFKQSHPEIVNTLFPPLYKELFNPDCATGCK
E-selectin (Homo sapiens), sequence (P16581 whole entry, looked up): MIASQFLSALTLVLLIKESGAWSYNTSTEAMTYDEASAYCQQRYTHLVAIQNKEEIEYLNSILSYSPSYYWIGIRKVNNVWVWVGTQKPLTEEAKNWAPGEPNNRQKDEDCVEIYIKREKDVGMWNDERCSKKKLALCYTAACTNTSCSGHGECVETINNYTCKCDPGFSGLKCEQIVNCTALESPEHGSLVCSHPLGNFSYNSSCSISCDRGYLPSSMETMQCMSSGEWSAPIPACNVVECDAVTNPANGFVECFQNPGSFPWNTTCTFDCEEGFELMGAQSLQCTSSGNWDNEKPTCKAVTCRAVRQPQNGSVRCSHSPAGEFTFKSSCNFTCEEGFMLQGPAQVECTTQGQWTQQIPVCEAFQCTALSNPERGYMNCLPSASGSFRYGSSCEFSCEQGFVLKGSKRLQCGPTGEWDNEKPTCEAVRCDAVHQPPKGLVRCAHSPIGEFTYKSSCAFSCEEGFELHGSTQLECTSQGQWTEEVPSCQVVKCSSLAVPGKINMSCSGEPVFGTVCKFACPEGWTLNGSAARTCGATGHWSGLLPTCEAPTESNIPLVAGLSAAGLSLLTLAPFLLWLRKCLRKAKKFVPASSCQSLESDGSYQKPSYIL
human Retinoic Acid Receptor beta (RARb), RARB (gene 5915), sequence (P10826 whole entry, looked up, the tested form may be a part): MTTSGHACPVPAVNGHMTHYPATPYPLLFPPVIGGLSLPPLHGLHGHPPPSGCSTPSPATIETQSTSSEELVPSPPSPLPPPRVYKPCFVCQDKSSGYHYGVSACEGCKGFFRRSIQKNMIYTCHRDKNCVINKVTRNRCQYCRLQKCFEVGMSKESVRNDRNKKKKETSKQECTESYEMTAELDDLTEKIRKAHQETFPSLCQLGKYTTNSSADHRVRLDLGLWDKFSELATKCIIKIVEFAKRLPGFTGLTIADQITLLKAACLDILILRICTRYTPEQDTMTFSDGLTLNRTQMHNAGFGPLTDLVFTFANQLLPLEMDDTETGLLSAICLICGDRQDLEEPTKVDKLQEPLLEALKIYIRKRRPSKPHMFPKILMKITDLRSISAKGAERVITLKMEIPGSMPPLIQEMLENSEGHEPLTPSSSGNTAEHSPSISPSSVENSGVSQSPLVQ

Broadly, the AC50 is the concentration at which the activity in the assay is half-maximal. `CCN(CC)C(=O)c1cc(S(=O)(=O)Cc2ccccc2)c(N2CCC(c3ccccc3)CC2)cc1N(CC)CCN(C)C`: the AC50 was 28.7 µM (active) in assay [1]; 6.12 µM (active) in assay [3]; 0.091 µM (active) in assay [4]; 27.2 µM (active) in assay [5]; 9.53 µM (active) in assay [6]; 10.4 µM (active) in assay [7]. The AC50 is 18.7 µM (active) in [8] and 6.27 µM (active) in assay [9]. Besides, the call in assay [2] was inactive.
Turning to `CN1C(=O)N(c2ccccc2Br)Cc2cnc(Nc3ccc4c(c3)OCC(CO)O4)nc21` (stereo not given), the AC50 in assay [1] was 28.1 µM (active); in assay [3], 2.28 µM (active); in assay [5], 15.2 µM (active); in [6] it was 2.57 µM (active); in assay [7] it was 14.7 µM (active); in assay [8], 2.11 µM (active). In addition, the AC50 in assay [9] was 9 µM (active). Also, the compound was called inactive in [10] and in [4].
Take `CO[C@H]1/C=C/O[C@@]2(C)Oc3c(C)c(O)c4c(O)c(c(/C=N/N5CCN(C)CC5)c(O)c4c3C2=O)NC(=O)/C(C)=C\C=C\[C@H](C)[C@H](O)[C@@H](C)[C@@H](O)[C@@H](C)[C@H](OC(C)=O)[C@@H]1C`: the result in assay [1], in assay [11], in [2], in assay [3], in assay [10] and in [12] was inactive. Further, the call in assay [13], in assay [5], in assay [6], in [7], in [8] and in [9] was inactive. For the same compound, the outcome in assay [14] and in [15] was inactive.
As to `O=C1c2ccccc2C(=O)N1CCc1noc(-c2ccc(CN3CCCCCC3)s2)n1`, the result in assay [1], in assay [3], in assay [10], in assay [12], in [13] and in assay [5] was inactive. In addition, the result in assay [6], in assay [7], in assay [8] and in [16] was inactive. Also, the AC50 is 2.72 µM (active) in [4] and 26.7 µM (active) in [9].
As for `c1ccc2n[nH]nc2c1`, the outcome in assay [1], in [2], in assay [3], in [10], in [4] and in assay [17] was inactive. For the same compound, the result in assay [12], in [13], in assay [5], in [6], in assay [7] and in assay [8] was inactive. The outcome in assay [9] was inactive.
For `NC(=O)c1nc(-c2cccc(-c3cc(F)ccc3OCC(F)(F)C(F)(F)F)c2)n[nH]1`, the AC50 in [3] is 32.4 µM (active); in assay [10], 13 µM (active); in [4] it was 8.71 µM (active); in assay [5], 34.9 µM (active); in [6] it was 38.8 µM (active); in assay [7], 35.3 µM (active). In addition, the figures for the AC50 in [8], in assay [9] and in assay [16] were 29.3 µM (active), 22.6 µM (active) and 41.4 µM (active), respectively. Also, the outcome in assay [12] and in [15] was inactive.
Turning to `CCOC(=O)O[C@H](C)OC(=O)c1ccc2c(c1)cc(C(=O)NC1CCN(C(C)C)CC1)n2Cc1cc(-c2ccc(Cl)s2)on1`, the call in assay [18], in [10] and in assay [4] was inactive. Further, the AC50 in [1] is 8.99 µM (active); in assay [3], 1.77 µM (active); in [5], 7.05 µM (active); in assay [6], 11 µM (active); in assay [7] it was 6.56 µM (active); in [8], 5.27 µM (active). Further, the values for the AC50 in assay [9] and in assay [16] were 7.08 µM (active) and 8.78 µM (active), respectively.
Turning to `COCC(C)OCC(C)OCC(C)O` (stereo not given), the result in [18], in assay [1], in assay [3], in [4], in assay [19] and in [13] was inactive. Also, the result in [5], in assay [6], in assay [7], in assay [8], in assay [9] and in assay [16] was inactive.
`O=C=NCCCCCCN=C=O`: the result in assay [1], in assay [3], in assay [10], in assay [4], in assay [17] and in assay [12] was inactive. Further, the result in [19], in [5], in assay [6], in [7], in [8] and in assay [9] was inactive. Besides, in [14], the outcome was inactive.
With `CCCCCCCCN(C)CCCCCCCC`, the outcome in assay [1], in assay [11], in [3], in [4], in assay [17] and in [12] was inactive. For the same compound, the compound was classed as inactive in assay [13], in assay [5], in assay [6], in [7], in assay [8] and in assay [9]. Moreover, the outcome in [14], in [16] and in assay [15] was inactive. Moreover, in assay [19], the AC50 was 43.5 µM (active).
